We go through 40 compounds from PubChem BioAssay (NCATS).

Results filed as inconclusive are left out. Activity calls are given as the source filed them. Unless noted, the call rests on the fitted dose curve.

Calcium and integrin-binding protein 1 (Homo sapiens), sequence (Q99828 whole entry, looked up): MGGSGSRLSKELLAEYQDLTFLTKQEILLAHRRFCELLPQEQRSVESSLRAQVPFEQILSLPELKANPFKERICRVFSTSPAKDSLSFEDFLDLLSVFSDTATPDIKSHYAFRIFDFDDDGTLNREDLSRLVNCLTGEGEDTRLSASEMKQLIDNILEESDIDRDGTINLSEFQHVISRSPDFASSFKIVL

System in the first assay: not listed separately
The assay can be described thus: Confirmatory qHTS for VERO E6 Cytotoxicity Assay: Counterscreen for SARS-CoV-2 CPE Assay (AID 1508605). Further: nearly all actives have a fitted effect of over 60% in size. Further: potency means the concentration at half of the fitted maximal effect. The settings on record: cell viability luminescence; series mostly up to 20 µM. (In general: qHTS replaces the single test concentration by a dilution series.)
On to `c1ccc2c(-c3cnn4cc(-c5ccc(OCCN6CCOCC6)cc5)cnc34)ccnc2c1`, for which the Potency entry is “inactive”.
Same read-out and setting: with `COC(=O)[C@]1(C)CC[C@]2(C)CC[C@]3(C)C4=CC=C5C(=CC(=O)C(O)=C5C)[C@]4(C)CC[C@@]3(C)[C@@H]2C1` the figure was 1.01 µM (active); with `O=C1NC(=O)/C(=C\c2ccc(-c3ccc(F)cc3)o2)S1`, “inactive”.
Same read-out and setting: to `Nc1nc(Nc2ccc3c(c2)CC[C@@H](N2CCCC2)CC3)nn1-c1cc2c(nn1)-c1ccccc1CCC2` belongs 10 µM (active).

System in another assay: not listed separately
Description: Confirmatory qHTS for activators (rescue) of SARS-CoV-2 Cytopathic Effect (CPE) (AID 1508606). Further: nearly all actives have a fitted effect of over 70% in size. Further: potency means the concentration at half of the fitted maximal effect. The conditions noted are these: Vero E6 SARS-CoV-2 CPE rescue, viability luminescence; series mostly up to 20 µM.
As to `CN(C)C(=O)NC1(c2ccccc2)CCN(CCC[C@]2(c3ccc(Cl)c(Cl)c3)CCCN(C(=O)c3ccccc3)C2)CC1`, the Potency entry was “inactive”.
Consider `COc1cc(N2CCN(C)CC2)ccc1Nc1nccc(-c2cn(C)c3cnccc23)n1`, for which the Potency was 8.91 µM (active).
For the compound `OC1CCC(Oc2cccc3cnc(Nc4ccc5nc[nH]c5c4)nc23)CC1` (stereo not given), the Potency is 4.47 µM (active).
With `O=S(=O)(c1cccc2ccccc12)n1ccc2ccc(N3CCN4CCCC4C3)cc21` (stereo not given), the Potency was 11.2 µM (active).
The same measure, in the same setting: to `c1ccc(-c2cc(CCC3CCNCC3)c3ccccc3n2)cc1` belongs “inactive”; to `O=C(O)c1ccc(CCCc2ccc(OCCc3ccc(F)cc3)cc2)o1`, “inactive”.
Still for that read-out and setting: with `Cn1c(NC[C@@H](N)Cc2ccccc2)nc(-c2ccncc2)c(-c2ccc3ccccc3c2)c1=O` the figure was 6.31 µM (active).
On the same count and under the same terms, to `COc1ccc(S(=O)(=O)N(CCO)c2ccccc2CN(C)C/C=C/c2ccc(Cl)cc2)cc1` belongs 10 µM (active).
Consider `COc1cc2ncnc(Sc3nnc(C)s3)c2cc1OC`, for which the Potency is 3.98 µM (active).
Regarding `Cc1nc(Nc2cnn(C3CCNCC3)c2)nc2c1N(C)C(=O)c1cc3ccccc3cc1N2C`, the Potency is 10 µM (active).
Still for that read-out and setting: to `Nc1nc2c(c(N3CC[C@@H](N)C3)n1)CCCc1ccccc1-2` belongs 10 µM (active); to `Cc1cc(C)cc(-c2cnc3cc(Cl)c(-c4cccc(O)c4)cc3c2OCCCN)c1`, “inactive”; to `C[C@H]1CC[C@@]2(OC1)O[C@H]1CC3[C@@H]4CC[C@@H]5C[C@@H](O[C@@H]6O[C@H](CO)[C@@H](O[C@@H]7O[C@@H](C)[C@H](O)[C@@H](O)[C@H]7O)[C@H](O)[C@H]6O[C@@H]6O[C@H](CO)[C@@H](O)[C@H](O)[C@H]6O)CC[C@]5(C)C4CC[C@]3(C)[C@H]1[C@@H]2C` (stereo not given in full), “inactive”.
For `C/C=C(\C)C(=O)O[C@H]1C=C(CO)C(=O)[C@H](OC(C)=O)[C@H]1C(C)C`, the Potency result was “inactive”.
As for `CC(=O)O/N=C1\C(=O)N(Cc2cc(Cl)ccc2Cl)c2ccc(Cl)cc21`, the Potency is 7.94 µM (active).
Take `O=C(O)/C=C/c1ccc(-c2ccc(O)c(C34CC5CC(CC(C5)C3)C4)c2)cc1`: the Potency entry is “inactive”.
Same read-out and setting: with `CC1(C)CCC(C)(C)c2cc(C#Cc3ccc(C(=O)O)cc3)ccc21` the entry was “inactive”; with `CC(=O)O[C@@H]1C[C@H](O)[C@@]23CO[C@H](O)[C@]1(C)C2C[C@@H](O)[C@]1(C)C3C(=O)[C@H](OC(C)=O)[C@@]2(C)[C@H](c3ccoc3)C[C@H]3O[C@]321` (stereo not given in full), 1.06 µM (active); with `CN(CCCNC(=O)c1ccc2nc3c(c(Cl)c2c1)CCCC3)Cc1ccccc1`, 7.08 µM (active).
Turning to `COc1ccc2cc(-c3cc(-c4cc(Cl)cc(Cl)c4)nn3C(C)c3ccc(C(=O)NCCC(=O)O)cc3)ccc2c1` (stereo not given), the Potency entry was “inactive”.
For the compound `C[C@@H]1C[C@H](N)C[C@H](c2ccncc2NC(=O)c2ccc(F)c(-c3c(F)cccc3F)n2)C1`, the Potency was 8.91 µM (active).
For the compound `C(=N\Nc1nc(Nc2ccccc2)nc(N2CCOCC2)n1)/c1c[nH]c2ccccc12`, the Potency is 0.0898 µM (active).
For `CC(C)C[C@H](NC(=O)[C@H](Cc1ccccc1)NC(=O)OCc1ccccc1)C(=O)C=O`, the Potency was 8.91 µM (active).
The same measure, in the same setting: with `Cc1nc2ccc(-n3ncc(C(=O)c4cc5ccccc5[nH]4)c3N)cc2[nH]1` the entry was “inactive”; with `CC(C)c1ccc(NC(=O)C(c2ccccc2)N(C)C(=O)Cc2c[nH]c3ccccc23)cc1` (stereo not given), 3.55 µM (active).
For the compound `COc1ccc(CNC(=O)Nc2ncc([N+](=O)[O-])s2)cc1`, the Potency is 7.94 µM (active).
Same read-out and setting: to `COCCN1CCN(Cc2ccc(-c3n[nH]c4c3C(=O)c3c(NC(=O)NN5CCOCC5)cccc3-4)cc2)CC1` belongs 2.82 µM (active).
As to `Cc1cc(CN)cc(C)c1NC(=O)c1ccc(-c2cc(Cl)ccc2Cl)o1`, the Potency is 7.94 µM (active).
The same measure, in the same setting: with `O=S(=O)(NCC1CC1)c1ccc(Nc2nccc(N3CCCc4cc(O)ccc43)n2)cc1` the figure was 0.794 µM (active).
Consider `CC(C)(O)CNc1ncc(-c2ccnc(Nc3ccncc3)n2)c(CC2CC2)n1`, for which the Potency is 1.12 µM (active).

The target in a further assay is Calcium and integrin-binding protein 1 (Homo sapiens) (UniProt Q99828). Description: Primary qHTS for Identification of Calcium Integrin Binding Protein 1 (CIB1) Competitor (AID 1508620; active means well fitted inhibition curve with a large enough effect;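 further: GST tagged CIB1 binding a fluorescein labelled alphaIIb integrin peptide tracer; top concentration of the series differs between compounds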). The settings on record: CIB1-GST / FITC-alphaIIb peptide fluorescence polarization; series mostly up to 114 µM. The method, boiled down:
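Fluorescence polarization competition: CIB1-GST (1 uM final) preincubated with compound 15 min at room temperature, then FITC-labeled alphaIIb peptide (100 nM final) added for another 15 min. Polarization read at Ex 480/Em 540.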
For the compound `Cn1cc(Br)c(C2N=C(Nc3nc4ccccc4o3)NC3=C2C(=O)CCC3)n1` (stereo not given), the result was inactive.
Same read-out and setting: to `CCOc1ccc(CCNC(=O)c2cc3sccc3n2CCN(C)C)cc1OCC` belongs “inactive”; to `Cc1ccccc1C(=O)N1CCc2cc(N3CCC(NC(=O)Cc4ccccc4)C3)ccc21` (stereo not given), “inactive”; to `Cc1cccc(-n2cnc3cc(C(=O)N4CCCC(C)C4)ccc32)c1` (stereo not given), “inactive”.
As for `N#Cc1nc(-c2cccc3ccccc23)oc1NCc1ccccc1`, the result was inactive.
Same read-out and setting: to `CCOc1ccc(CCNC(=O)c2cc3ccccc3n2Cc2cccc(C)n2)cc1OCC` belongs “inactive”.
